The values below come from PubChem BioAssay AID652017 (The Scripps Research Institute Molecular Screening Center, 2013).

Among all 370,000 compounds or so, about 3,800 (1%) were called active. Only a selection was taken, and actives are over-represented in it overall. Unmarked numbers belong to inactive results. Rule as the data show it: active = activation above about 7.8%; inactive = the rest.

The nature of this test: SMARCA2 (BRM) function activators, primary screen, cell-based, luminescence, high throughput (AID 652017).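 Also: 0% = vehicle wells and 100% = reference activator wells.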 To be noted: MG213 cells, MMTV-luciferase reporter, dexamethasone, overnight; at 9.1 µM; stronger effect = higher value.
Regarding `NC1=NN(c2cccc(C(=O)O)c2)C(=O)C1`, the activation was -1.73%.

As for `COc1ccc(CCNC(=O)CCNS(=O)(=O)c2cc(Br)cnc2N)cc1OC`, the activation is -1.13%.

On to `CC1(C)CC(=O)C=C(NCCCN2CCCC2=O)C1`, for which the activation was 0.48%.

As for `N/C(=N\OC(=O)CCC1CCCCC1)c1ccccn1`, the activation is 3.7%.

Turning to `CCCCOC(=O)Nc1nnc(CC(=O)NCc2ccccc2)s1`, the activation is -0.38%.

For the compound `CN1C(=O)c2cc(NS(C)(=O)=O)ccc2OC[C@@H]2O[C@@H](CC(=O)NCc3ccc(-c4ccccc4)cc3)CC[C@H]21`, the activation was 0.34%.

Take `Cc1ccc(S(=O)(=O)c2c[nH]c3ccc(C)cc3c2=O)cc1`: the activation is -1.93%.

With `CC1CCN(c2ccc(-c3ccc(NC(=O)c4ccco4)cc3)nn2)CC1`, the activation was 3.83%.

In the case of `COC(=O)CCC(=O)N1CCCC(CO)(Cc2ccccc2)C1` (stereo unspecified), the activation is 3.15%.

On to `COc1ccc(C#CCNCc2ccc(OC)cc2OC)cc1`, for which the activation was -1.96%.

As for `C=CCN1C(=O)[C@@H](CC(=O)N2CCN(C(=O)c3ccco3)CC2)[C@]2(C(=O)OC)CCCCC=C12`, the activation was -3.14%.

For `COc1ccccc1OCCNC(=O)CCNC(=O)c1ccccc1Cl`, the activation is 0.37%.

On to `COC(=O)Cc1ccc(NC(=S)NCc2ccco2)cc1`, for which the activation is -1.02%.

Turning to `CN(C)c1nc(=Nc2cccc(Cl)c2)ss1`, the activation was 10.5% (active).

Take `Cn1c2ccc(F)cc2c2nnc(NN)nc21`: the activation was 11.8% (active).

As to `Cc1c[nH]c2cccc(-c3ccc(Cl)cc3)c12`, the activation is -2.85%.

Turning to `COc1ccc(C(=O)Nc2ccc(C3(C#N)CCCC3)cc2)cc1OC`, the activation is 1.54%.

`COCCNC(=O)c1ccccc1-c1nc(-c2ccccc2Cl)no1`: the activation is 3.36%.

For `COc1ccc(/C(N)=N/OC(=O)Oc2ccccc2)cc1`, the activation is 8.42% (active).

As for `Cc1ccc(Cl)cc1NC(=O)C1CCN(S(C)(=O)=O)CC1`, the activation was -0.58%.

On to `OC(CCl)CCl`, for which the activation was -4.79%.

For the compound `Clc1ccc(-n2c(SC/C=C/c3ccccc3)nnc2-c2ccco2)cc1`, the activation is -3.27%.

Turning to `COC(=O)c1ccc(/C=C2/C(=O)Oc3ccccc32)cc1`, the activation is 10.5% (active).

For the compound `CCCN1C(=O)C(Cc2nc3ccccc3c(=O)n2-c2ccccc2)c2cc(C)ccc21` (stereo unspecified), the activation was 8.92% (active).

Turning to `CC(C)C(=O)NC(NC(=S)NC1CCS(=O)(=O)C1)C(Cl)(Cl)Cl` (stereo unspecified), the activation was 1.31%.

Take `CC(=O)Nc1ccc(S(=O)(=O)N2CCN(c3ccc([N+](=O)[O-])c(NCCN4CCOCC4)c3)CC2)cc1`: the activation is -2.48%.

`CCOC(=O)c1nnn(CC(=O)Nc2cccc(F)c2)c1C(=O)OCC`: the activation is -2.09%.

Regarding `O=C(CCCc1ccccc1)NCc1ccccc1`, the activation is 8.27% (active).

As for `CCCCCCN1CCS(=O)(=O)N(Cc2ccc(C(F)(F)F)cc2)C(C(=O)OC)C1` (stereo unspecified), the activation is -1.27%.

Turning to `O=C1CCC2(CCC(c3ccc(Cl)cc3)CC2)N1CCO` (stereo unspecified), the activation was -3.07%.

For the compound `Cc1ccccc1NC(=O)COC(=O)c1ccc(Sc2ncn[nH]2)c([N+](=O)[O-])c1`, the activation was -3.59%.

On to `COC(=O)Cc1nnn2c1[C@H](C)[C@@H](OC)c1cc(Br)ccc1-2`, for which the activation is -2.14%.

For the compound `C=C(C)C#CC(Cc1ccccc1)N(CC1CC1)/C(N)=N/C(=O)OCc1ccccc1` (stereo unspecified), the activation is -1.63%.

Turning to `CCOC(=O)c1sc2nc(CSc3ccccc3)[nH]c(=O)c2c1C`, the activation was 9.98% (active).

As for `CCN(C(=O)[C@@H](C1CC1)[C@@H](O)c1ccc2ccccc2c1)c1ccccc1`, the activation is -7.28%.

As for `COC(=O)[C@]12C[C@H](CC(=O)N3CCOCC3)C(=O)N(Cc3ccc(Cl)cc3Cl)C1=C[C@H](C(C)C)O[C@@H]2C1CC1`, the activation was -2.82%.

Take `Nn1c(SCC(=O)N2c3ccccc3Sc3ccccc32)nnc1-c1n[nH]c2c1CCC2`: the activation was -2.45%.

For the compound `O=C(NCc1ccccn1)c1cnc2sccn2c1=O`, the activation is 8.52% (active).

`CC(C)(C)C(=O)CSc1nc2ccccc2o1`: the activation was 8.4% (active).

Consider `O=C(Nc1ccc(Br)cc1)OCCN1C(=O)CCC12CCC(c1ccccc1)CC2` (stereo unspecified), for which the activation is -0.9%.

Consider `CC(C)CNC(=O)C1(C)CCCN1C(=O)CSc1ccccc1` (stereo unspecified), for which the activation is -1.93%.

On to `CC1(C)O[C@@H]2CC3C4C[C@H](F)C5=CC(=O)C=CC5(C)C4C(O)CC3(C)[C@]2(C(=O)CO)O1` (stereo partly specified), for which the activation was -1.35%.

Consider `COc1ccc(OCC(=O)NCCc2ccc(S(N)(=O)=O)cc2)cc1`, for which the activation was 2.09%.

On to `COc1ccc(-c2csc(Cc3nc(O)cs3)n2)cc1`, for which the activation is 16.8% (active).

Regarding `COc1cccc(OCCOc2cccc(/C=N/n3cnnc3)c2)c1`, the activation is 10.1% (active).

As to `CCCCN1CCN(C(=O)c2ccc3c(c2)NC(=O)C(C)(C)O3)CC1`, the activation was 2.59%.

`Cc1ccccc1CN1CCNC(=O)C1CC(=O)NCCC1=CCCCC1` (stereo unspecified): the activation was 5.02%.

Take `N[C@@H](Cc1ccccc1)C(=O)N1CCC[C@@H]1C(=O)N1CCC2CCN(S(=O)(=O)c3ccccc3)CC21` (stereo partly specified): the activation is -1.95%.

As for `C[C@@H]1COc2cccc(N3CCCC3)c2S(=O)(=O)N1C`, the activation was -1.71%.

Consider `C[C@H](C(=O)N(C)c1ccccc1)[C@@H](O)c1ccc2ccccc2c1`, for which the activation is -2.92%.

As to `Cc1ccc(Cn2cc(COC(=O)N(C)Cc3ccccc3)nn2)cc1`, the activation is -1.94%.

Consider `CCCCC(CC)CNC(=O)CCCCn1c(=O)[nH]c2ccsc2c1=O` (stereo unspecified), for which the activation was -1.68%.

`CCNC(=S)N1CCN(S(=O)(=O)c2ccc(Cl)s2)CC1`: the activation was -1.32%.

Consider `CCc1c(C)c2ccc(OC3CCCCC3=O)cc2oc1=O` (stereo unspecified), for which the activation is 13.8% (active).

Regarding `O=C(NC1CCCCN(Cc2cccc(C(F)(F)F)c2)C1=O)c1ccccc1I` (stereo unspecified), the activation is -2.23%.

`COc1ccc(-n2c(SCC(=O)Nc3ccccc3-c3ccccc3)nnc2-c2cccnc2)cc1`: the activation is -4.88%.

In the case of `Cc1ccccc1CS(=O)(=O)Cc1ccc(C(=O)Nc2ccc(Cl)cc2)o1`, the activation is -8.47%.

On to `COCC(=O)Nc1c(I)c(C(=O)NCC(O)CO)c(I)c(C(=O)N(C)CC(O)CO)c1I` (stereo unspecified), for which the activation is -1.43%.

Consider `Cc1ccccc1OCCOc1ccc([N+](=O)[O-])cc1/C=N/n1cnnc1`, for which the activation is -1.85%.

As for `O=S1(=O)c2c(cccc2N2CC[C@H](O)C2)O[C@@H]2CCN1C2`, the activation is -1.6%.

With `CCCCN(C)Cc1c(C)[nH]c2ccc(Cl)cc2c1=O`, the activation was -3.5%.

Turning to `COc1ccc(CSc2nnc(-c3cccc(C)c3)n2C)cc1`, the activation is -2.04%.

Turning to `N#Cc1ccccc1OC[C@@H](O)CN1CCC(C(O)(c2ccccc2)c2ccccc2)CC1`, the activation was -4.74%.

Regarding `CCOC(=O)C(C)n1cnc2c(nnn2-c2ccc(F)cc2)c1=O` (stereo unspecified), the activation was 0.38%.

As for `O=C(NCC1COc2ccccc2O1)c1ccc(NC(=O)c2cc(F)ccc2F)cc1` (stereo unspecified), the activation is -5.67%.

As to `Cc1[nH]n(C)c(=O)c1C(=O)c1c(-c2c(Cl)cccc2Cl)noc1C`, the activation is -2.74%.

As for `COc1ccc(OCc2cccc(C(=O)N3CCCC3)c2)cc1`, the activation is 7.84% (active).

With `Cc1ccc(C)c(NC2=NCC(=O)N2c2ccc3c(c2)OCCO3)c1`, the activation is 2.74%.

As to `COc1cc(NC(=S)NCc2ccco2)c(OC)cc1Cl`, the activation was 0.64%.

As for `Cc1cc(=O)[nH]c(Nc2cccc(Br)c2)n1`, the activation was -1.71%.

Regarding `Cc1c(C(C)c2ccccc2O)[nH]c2ccccc12` (stereo unspecified), the activation was -2.39%.

As for `Cc1cc(O)ccc1NC1=CC(=O)CC(C)(C)C1`, the activation is -2.49%.

On to `Cc1ccccc1C#CC1=CC(=O)CC(C)(C)C1`, for which the activation was 9.9% (active).

On to `C=CCN1C(=O)[C@H](CC(=O)N2CCN(C(=O)OCC)CC2)[C@@]2(C(=O)OCC)CCCC=C12`, for which the activation was -0.21%.

For `COc1ccc(Cn2cc(CN3[C@@H](CC(C)C)COc4cc(Br)ccc4S3(=O)=O)nn2)cc1`, the activation is 0.39%.

Turning to `Cn1cccc1C(=O)Nc1nccs1`, the activation was 1.12%.

As for `O=C(c1ccncc1)N1CC[C@H]2[C@H](CCCN2Cc2ccc(F)cc2)C1`, the activation was 0.1%.

`CCCCn1c(SCC(=O)NCC2CCCO2)nc2ccc(N3CCOCC3)cc2c1=O` (stereo unspecified): the activation was -3.78%.

Take `CCOC(=O)c1cnc2ccc(F)cc2c1Nc1ccc2c(c1)OCCO2`: the activation is -4.81%.

As for `Cc1ccsc1C(=O)N/N=C/c1ccc([N+](=O)[O-])cc1`, the activation is 11.6% (active).

Regarding `CC1CN(Cc2ccco2)C(=S)N(c2ccccc2)C1=O` (stereo unspecified), the activation was -1.86%.

In the case of `COCOc1cccc(CN2CCC(C)(Oc3ccc(SC)cc3)C2)c1` (stereo unspecified), the activation was -2.3%.

As for `CC(=O)C1(C(=O)Nc2nccs2)CC(c2ccccc2C(F)(F)F)=NO1` (stereo unspecified), the activation is -1.46%.

Regarding `Cc1c(C#N)c(NC(=O)c2ccccc2)n(Cc2ccccc2)c1C`, the activation was -1.06%.

For `O=C(N1CCOCC1)N1CC[C@H]2[C@H](CCCN2Cc2ccc(F)cc2)C1`, the activation is -1.37%.

Regarding `COC(=O)c1cc(S(=O)(=O)N2CCN(c3ccccc3C)CC2)cn1C`, the activation is -6.95%.
